Drawing on PubChem BioAssay (Tox21), this text covers Potency and outcome for 7 molecules.

A number with no mark means an inactive call. Inconclusive results are not listed. Calls of active or inactive are those of the source. Unless noted, calls come from the whole dose curve.

Test [1] in a line: Nuclear factor erythroid 2-related factor 2/antioxidant responsive element (Nrf2/ARE) small molecule agonists: qHTS cell viability counter screen in human keratinocytes (AID 1919968; active = well fitted curve in the direction sought with a large enough effect in the repeat runs; an effect the other way counts as inactive or inconclusive; note: nearly all actives have a fitted effect of over 55% in size; note: potency is the fitted concentration of half-maximal effect). The method, boiled down: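 HaCaT ARE reporter line, 1,500 cells/well; 5 h settle, 37 C/5% CO2; cpd in DMSO pinned; 23 h exposure; CellTiter-Fluor, 1 h; fluorescence.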
Background: In qHTS, concentration-response curves come from the screen itself.

A short description of test [2]: Nuclear factor erythroid 2-related factor 2/antioxidant responsive element (Nrf2/ARE) small molecule agonists: luciferase reporter gene qHTS assay in human keratinocytes (AID 1919969). Note: nearly all actives have a fitted effect of over 35% in size. Note: potency is the fitted concentration of half-maximal effect.
Test [3] addresses Gonadotropin-releasing hormone receptor (Homo sapiens) (UniProt P30968). Nature of the test: Human gonadotropin-releasing hormone receptor (GnRHR) small molecule agonists, calcium flux assay in GnRHR-HEK293 cells (AID 1920063). Note: nearly all actives have a fitted effect of over 35% in size. The method, boiled down:
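GnRHR-HEK293, 1500 cells/well, 18 h 37 C/5% CO2; Ca dye 1 h 37 C; cpd pinned (DMSO), agonist mode; kinetic FL 480/540, 3 min, 1 s reads; 15 conc, n=3.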
In general terms: A change in cytosolic calcium serves as a functional read-out for many receptors and channels.

Test [4] concerns the target KiSS-1 receptor (Homo sapiens) (UniProt Q969F8). Nature of the test: Human kisspeptin (KISS1R) small molecule agonists, calcium flux assay in KISS1R-HEK293 cells (AID 1920064; active = well fitted curve in the direction sought with a large enough effect in the repeat runs; an effect the other way counts as inactive or inconclusive). Put shortly: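 Stable human KISS1R HEK293 line; 18 h plating, 37 C/5% CO2; calcium dye 1 h 37 C; compound pin transfer; kinetic fluorescence Ex/Em 480/540, 3 min.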
Test [5] can be described thus: G protein-coupled receptor (GPCR) small molecule agonists, calcium flux assay: HEK293 wild type cell line counter screen (AID 1920065). The method, boiled down:
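Kinetic fluorescence at Ex/Em 480/540, recorded every second over 3 min, served as the read-out after compound addition. Each compound was tested at 15 concentrations in triplicate on cells pre-loaded with calcium dye for 1 h.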

Test [6] in a line: p53 small molecule agonists, cell-based qHTS assay with human liver microsomes (AID 1963577).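 Note: p53 response element beta-lactamase reporter cells with liver microsomes plus NADPH.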 Put shortly:
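HLM-supplemented p53RE-bla reporter assay: 16 h compound exposure at 37 C, microsomes and NADPH each 0.5 mg/mL final, read by fluorescence intensity.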

A short description of test [7]: p53 small molecule agonists, cell-based qHTS assay with rat liver microsomes (AID 1963578). Put shortly:
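Quantitative HTS of the Tox21 10K library: p53RE-bla cells, rat liver microsomes plus NADPH at 0.5 mg/mL final each, 16 h at 37 C, beta-lactamase fluorescence detection.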

The nature of test [8]: p53 small molecule agonists, cell-based qHTS assay with human liver microsomes: qHTS cell viability counter screen (AID 1963579). Note: nearly all actives have a fitted effect of over 45% in size. The method, boiled down: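 Viability of p53RE-bla cells is measured as CellTiter-Glo luminescence following a 16 h, 37 C incubation with compound, liver microsomes from human donors and NADPH.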
A short description of test [9]: p53 small molecule agonists, cell-based qHTS assay with rat liver microsomes: qHTS cell viability counter screen (AID 1963580). Note: nearly all actives have a fitted effect of over 45% in size. Put shortly: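 Viability is assessed in parallel with the p53 reporter read: HCT-116 p53RE-bla cells receive compounds plus rat microsomes and NADPH (0.5 mg/mL final apiece), incubate 16 h at 37 C, and then CellTiter-Glo luminescence is recorded.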

A short description of test [10]: p53 small molecule agonists, cell-based qHTS assay: qHTS cell viability counter screen (AID 1963581). Note: nearly all actives have a fitted effect of over 45% in size. Put shortly:
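HCT-116 p53RE-bla cells, 4,000/well, plated 5 h before compound pin transfer; 16 h at 37 C; bla substrate 2 h RT; then CellTiter-Glo, 30 min RT, luminescence.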

Test [11] can be described thus: p53 small molecule agonists, cell-based qHTS assay (AID 1963582; active = well fitted activation curve with a large enough effect in the signal ratio in the repeat runs, not every such curve was filed as active; the % refers to the signal ratio). Put shortly:
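Reporter line: p53RE-bla. Pre-incubation 5 h, 37 C, 5% CO2; compound (DMSO, pin tool) 16 h, 37 C; B/G FRET substrate 2 h RT; fluorescence intensity read.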

Test [12] addresses 5-hydroxytryptamine receptor 2A (Homo sapiens) (UniProt P28223). Nature of the test: 5-hydroxytryptamine receptor 2A (HTR2A) small molecule agonists, cell-based qHTS assay (AID 1963587). Note: nearly all actives have a fitted effect of over 30% in size. Note: potency is the fitted concentration of half-maximal effect. Put shortly:
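CHO cells stably expressing human HTR2A, plated 18 h, loaded with calcium dye 1 h at 37 C. Agonist mode: compounds added and intracellular calcium fluorescence recorded kinetically for 2 min at 1 sec intervals.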

Test [13] deals with Muscarinic acetylcholine receptor M1 (Homo sapiens) (UniProt P11229). Nature of the test: Cholinergic receptor muscarinic 1 (CHRM1) small molecule antagonists, cell-based qHTS assay (AID 1963588). Note: nearly all actives have a fitted effect of over 40% in size. Note: potency is the fitted concentration of half-maximal effect. The method, boiled down:
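CHRM1-CHO calcium-flux assay, antagonist mode. Cells were seeded 18 h, dye-loaded 1 h at 37 C and given compound for 5 min at RT, then acetylcholine was added at 50nM. FDSS fluorescence was read 3 min; 15 concentrations, three runs.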

The target is the same in test [14]. Nature of the test: Cholinergic receptor muscarinic 1 (CHRM1) small molecule agonists, cell-based qHTS assay (AID 1963589). Note: nearly all actives have a fitted effect of over 35% in size. The method, boiled down: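 Human M1 in stable CHO line; 18 h plating, 1 h dye load 37 C; cpd added (agonist mode); Ca2+ fluorescence kinetic read, 1 s intervals; 15 conc, 3 runs.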
The nature of test [15]: cAMP Responsive Elements (CRE) small molecule antagonists, cell-based qHTS assay (AID 1963591; active = well fitted inhibition curve with a large enough effect in the signal ratio in the repeat runs, not every such curve was filed as active; the % refers to the signal ratio). The method, boiled down: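 Beta-lactamase reporter read by FRET substrate (LiveBLAzer B/G) after 2 h at room temperature. CRE-bla HEK293T cells had received compound plus 0.25 uM (final) NKH477 for 3 h at 37 °C.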
Test [16] has as its target Beta-2 adrenergic receptor (Homo sapiens) (UniProt P07550). Nature of the test: Adrenergic beta2 receptor (ADRB2) small molecule antagonists, cell-based qHTS assay (AID 1963592). Note: series mostly up to about 92 µM; nearly all actives have a fitted effect of over 50% in size. Put shortly:
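Cells (CHO, stable ADRB2 overexpression) incubated 18-20hr at 37C; compounds added from DMSO; agonist mix (1nM isoproterenol, 100uM IBMX, 25uM Ro-20-1724) added; 0.5hr RT; d2-cAMP and anti-cAMP-cryptate added; 1hr RT; 665/615 nm read.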

For test [17] the target is unchanged. Nature of the test: Adrenergic beta2 receptor (ADRB2) small molecule agonists, cell-based qHTS assay (AID 1963593).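 Note: CHO cells stably overexpressing human ADRB2.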 Put shortly:
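CHO cells stably over-expressing ADRB2 were plated overnight at 37C, then dosed with compounds plus a stimulation mix containing 100uM IBMX and 25uM Ro-20-1724 for 0.5hr at room temperature. cAMP was measured by HTRF competition, 1hr.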

Test [18] has as its target D(2) dopamine receptor (Homo sapiens) (UniProt P14416). Nature of the test: Dopamine D2 receptor (DRD2) small molecule agonists, cell-based qHTS assay (AID 1963594). Note: nearly all actives have a fitted effect of over 35% in size. The method, boiled down: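 HEK293 cells stably expressing human DRD2, pre-treated with PDE inhibitor Ro20-1724 (0.1 mM final) and compound 10 min at room temperature, then stimulated with NKH477 (200nM […]) for 30 min. cAMP read by HTRF (665/620 nm).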

For test [19] the target is unchanged. Nature of the test: Dopamine D2 receptor (DRD2) small molecule antagonists, cell-based qHTS assay (AID 1963595; active = well fitted inhibition curve with a large enough effect in the signal ratio in the repeat runs, with a control signal flat; the % refers to the signal ratio). Put shortly: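 Cells were plated and grown for 24 h at 37 °C. Ro20-1724 (0.1 mM final) went in first, then compound for 10 min. NKH477 (200 nM) with quinpirole (12 nM) followed for 30 min at RT, then HTRF detection reagents for 1 h.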
Test [20] can be described thus: cAMP Responsive Elements (CRE) small molecule agonists, cell-based qHTS assay (AID 1963590). Put shortly: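 HEK 293T CRE-bla, 2,000 cells/well, 18 h preincubation 37 C/5% CO2; cpds (DMSO) pinned, 3 h; LiveBLAzer B/G FRET substrate, 2 h RT.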

Sequence of Beta-2 adrenergic receptor (Homo sapiens) (P07550 whole entry, looked up): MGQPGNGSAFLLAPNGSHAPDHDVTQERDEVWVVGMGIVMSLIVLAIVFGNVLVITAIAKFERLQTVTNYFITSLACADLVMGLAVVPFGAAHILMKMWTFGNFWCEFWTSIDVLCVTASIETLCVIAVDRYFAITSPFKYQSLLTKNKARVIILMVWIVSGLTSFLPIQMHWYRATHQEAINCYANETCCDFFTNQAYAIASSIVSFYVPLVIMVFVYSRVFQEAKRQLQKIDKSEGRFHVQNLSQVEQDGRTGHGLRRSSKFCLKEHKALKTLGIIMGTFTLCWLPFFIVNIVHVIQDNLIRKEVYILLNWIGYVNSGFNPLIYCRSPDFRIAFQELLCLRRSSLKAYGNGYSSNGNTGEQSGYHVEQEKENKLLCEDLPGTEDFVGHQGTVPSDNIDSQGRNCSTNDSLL
Sequence of Muscarinic acetylcholine receptor M1 (Homo sapiens) (P11229 whole entry, looked up): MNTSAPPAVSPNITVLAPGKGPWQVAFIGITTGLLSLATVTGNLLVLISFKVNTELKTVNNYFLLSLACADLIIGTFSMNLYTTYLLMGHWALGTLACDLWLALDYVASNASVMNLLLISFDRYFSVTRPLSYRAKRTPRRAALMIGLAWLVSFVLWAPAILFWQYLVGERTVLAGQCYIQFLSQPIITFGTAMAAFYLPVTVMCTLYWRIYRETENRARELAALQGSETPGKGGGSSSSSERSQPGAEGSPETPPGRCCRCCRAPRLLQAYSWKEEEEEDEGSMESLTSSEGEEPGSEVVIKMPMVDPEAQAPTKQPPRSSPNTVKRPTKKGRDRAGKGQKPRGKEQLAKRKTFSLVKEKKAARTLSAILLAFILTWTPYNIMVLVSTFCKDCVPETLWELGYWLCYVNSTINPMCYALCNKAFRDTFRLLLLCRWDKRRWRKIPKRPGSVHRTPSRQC
Sequence of D(2) dopamine receptor (Homo sapiens) (P14416 whole entry, looked up): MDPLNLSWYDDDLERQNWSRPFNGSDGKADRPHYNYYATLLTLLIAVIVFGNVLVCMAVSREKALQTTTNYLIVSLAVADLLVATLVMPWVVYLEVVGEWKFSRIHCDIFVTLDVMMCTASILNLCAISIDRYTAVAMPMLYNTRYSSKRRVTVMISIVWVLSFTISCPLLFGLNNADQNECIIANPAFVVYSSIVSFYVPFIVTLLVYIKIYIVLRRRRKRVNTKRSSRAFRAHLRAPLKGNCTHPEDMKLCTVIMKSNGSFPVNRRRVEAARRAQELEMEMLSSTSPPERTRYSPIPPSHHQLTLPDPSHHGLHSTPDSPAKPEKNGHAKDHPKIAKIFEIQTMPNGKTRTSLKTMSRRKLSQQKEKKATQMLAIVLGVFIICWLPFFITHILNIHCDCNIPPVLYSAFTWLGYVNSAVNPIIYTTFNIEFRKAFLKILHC
Sequence of KiSS-1 receptor (Homo sapiens) (Q969F8 whole entry, looked up): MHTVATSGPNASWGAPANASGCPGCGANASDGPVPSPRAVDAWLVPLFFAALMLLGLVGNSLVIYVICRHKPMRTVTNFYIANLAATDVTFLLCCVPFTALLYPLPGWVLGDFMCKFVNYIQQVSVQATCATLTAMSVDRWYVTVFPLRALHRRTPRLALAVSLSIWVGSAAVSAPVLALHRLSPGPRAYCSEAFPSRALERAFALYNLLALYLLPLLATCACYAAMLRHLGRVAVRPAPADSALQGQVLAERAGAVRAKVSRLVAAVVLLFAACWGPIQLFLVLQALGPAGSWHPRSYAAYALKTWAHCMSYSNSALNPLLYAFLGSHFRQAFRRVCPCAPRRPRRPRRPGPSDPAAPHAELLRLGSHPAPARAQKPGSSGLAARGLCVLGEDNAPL
Sequence of 5-hydroxytryptamine receptor 2A (Homo sapiens) (P28223 whole entry, looked up): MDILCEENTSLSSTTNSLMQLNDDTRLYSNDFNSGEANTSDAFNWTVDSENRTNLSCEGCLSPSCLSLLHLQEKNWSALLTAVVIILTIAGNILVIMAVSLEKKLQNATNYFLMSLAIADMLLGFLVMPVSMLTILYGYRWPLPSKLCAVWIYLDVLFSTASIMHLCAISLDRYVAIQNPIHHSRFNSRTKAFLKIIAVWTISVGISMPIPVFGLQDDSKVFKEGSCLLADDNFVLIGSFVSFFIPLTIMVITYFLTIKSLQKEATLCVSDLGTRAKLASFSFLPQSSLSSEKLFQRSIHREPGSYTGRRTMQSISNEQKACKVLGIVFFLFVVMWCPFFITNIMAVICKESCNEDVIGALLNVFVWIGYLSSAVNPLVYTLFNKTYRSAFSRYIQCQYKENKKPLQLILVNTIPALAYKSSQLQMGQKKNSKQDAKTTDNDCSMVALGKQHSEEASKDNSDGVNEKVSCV
Sequence of Gonadotropin-releasing hormone receptor (Homo sapiens) (P30968 whole entry, looked up): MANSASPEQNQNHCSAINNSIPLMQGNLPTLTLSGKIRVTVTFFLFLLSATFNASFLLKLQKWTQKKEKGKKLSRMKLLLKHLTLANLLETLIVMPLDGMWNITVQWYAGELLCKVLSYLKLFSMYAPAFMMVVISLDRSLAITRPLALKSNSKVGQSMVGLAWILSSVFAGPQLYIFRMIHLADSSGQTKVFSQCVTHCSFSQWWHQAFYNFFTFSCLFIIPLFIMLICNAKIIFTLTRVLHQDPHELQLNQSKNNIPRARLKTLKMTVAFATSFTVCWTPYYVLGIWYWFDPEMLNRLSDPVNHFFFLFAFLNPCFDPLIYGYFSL

`Cc1cc(O)c2c(c1)C(=O)c1cccc(O)c1C2=O`: the Potency entry in [1], in [3], in test [6], in test [7], in [8] and in [9] was “inactive” each time. The Potency entry in test [10], in [11], in test [12], in test [13], in [14] and in [15] was “inactive” throughout. For the same molecule, the Potency result in test [16], in test [17], in test [18] and in [19] was “inactive” in each case. Moreover, in [2], the Potency is 8.43 µM (active). For the same molecule, the result in [4] and in test [5] was inactive.

Consider `CCCCN(CCCC)CCCOC(=O)c1ccc(N)cc1`, for which the Potency result in test [1], in [2], in [3], in test [6], in test [7] and in test [8] was “inactive” throughout. Further, the Potency entry in test [9], in [10], in test [11], in test [13], in test [14] and in test [15] was “inactive” throughout. For the same molecule, the Potency entry in test [18] and in test [19] was “inactive” throughout. In addition, the outcome in test [4] and in [5] was inactive. Moreover, the Potency in test [12] was 3.38 µM (active).

`Cc1c(C)c2c(c(C)c1OC(=O)CCC(=O)OCCO)CC[C@@](C)(CCC[C@H](C)CCC[C@H](C)CCCC(C)C)O2`: the Potency in test [1] was 26.6 µM (active). The Potency entry in test [2], in test [3], in test [6], in [7], in [8] and in test [9] was “inactive” throughout. Also, the Potency entry in test [10], in [11], in test [12], in test [14] and in test [19] was “inactive” throughout. The outcome in test [4] and in [5] was inactive.

On to `Nc1ccc(C(=O)N2CC3CC(CN(Cc4ccccc4)C3)C2)cc1`, for which the Potency entry in [1], in test [2], in test [3], in test [6], in test [7] and in test [8] was “inactive” throughout. Also, the Potency result in [9], in [10], in [11], in [12], in test [14] and in [16] was “inactive” each time. In addition, the Potency entry in test [18] and in test [19] was “inactive” in each case. Besides, the outcome in test [4] and in test [5] was inactive. The Potency in test [13] was 1.83 µM (active).

For the molecule `CCOC(=O)c1ccc(I)cc1`, the Potency result in test [1], in test [2], in test [3], in test [6], in test [7] and in [8] was “inactive” in each case. Also, the Potency result in test [9], in [10], in test [11], in test [12], in test [13] and in test [14] was “inactive” each time. Also, the Potency result in test [15], in test [16], in test [18] and in test [19] was “inactive” in each case. For the same molecule, the result in [4] and in test [5] was inactive.

In the case of `CCCCCCCCOCCCN`, the Potency in test [1] was 68.6 µM (active); in [12] it was 24.5 µM (active). The Potency entry in test [2], in test [3], in test [6], in test [7], in test [8] and in [9] was “inactive” throughout. Also, the Potency result in test [10], in test [11], in test [13], in [20], in [15] and in [16] was “inactive” throughout. Also, the Potency entry in test [18] is “inactive”. Further, the result in test [4] and in [5] was inactive.

In the case of `C1COC(NC(C2CC2)C2CC2)=N1`, the Potency entry in test [1], in [2], in test [3], in test [6], in test [7] and in [8] was “inactive” throughout. The Potency result in test [9], in [10], in test [11], in test [12], in [13] and in test [20] was “inactive” each time. Also, the Potency entry in [16], in test [17], in test [18] and in test [19] was “inactive” each time. Also, the result in test [4] and in test [5] was inactive.
